Only some compounds are listed: those with a hit (about 0.52% of all), similar ones and a draw of the others.
Sa growth inh: S. aureus growth inhibition | S. aureus RN4220 growth, OD600, 20 h, 42 °C; hits give low values | relative growth, % (concentration not given with the values) | actives 0.53% (n = 170,000);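 active means relative growth at most 50% at the other temperature and 20+ points below 30 °C, or under 10% at both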
S aureus helic: blocks Staphylococcus aureus DNA helicase. purified S. aureus helicase, fluorescence unwinding assay. actives 0.05% (n = 120,000). inhibition, % (no concentration beside the values); in the data active means inhibition above about 25%, passing the limit was not always enough;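 further: 0% = mean of negative control wells and 100% = mean of positive control wells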
* = called active by the depositor; nt = no result shown; ! = not active in a repeat.

SMILES	Sa growth inh	S aureus helic
CCCn1c(NC(=O)C2CCCC2)nc2ccccc21	-0.9*	-4
Oc1c(I)cc(Cl)c2cccnc12	1.3*!	10
Cc1cccc2cc(C(c3nnnn3Cc3ccccc3)N3CCN(C(=O)c4ccco4)CC3)c(=O)[nH]c12 (configuration not stated)	93	-4
CC(=O)Nc1ccc(S(=O)(=O)N2CCC(C)CC2)cc1	123	4
CCOC(=O)c1nc(N)nc(Nc2ccccc2)n1	104	15
Cc1ccc(C)n1-c1ccc(C(=O)OCc2nc3ccsc3c(=O)[nH]2)cc1	48*	1
O=C(CCN1C(=O)c2ccccc2C1=O)Oc1ccc(Cl)cc1	114	4
Cn1c(SCc2cc(=O)oc3cc(O)c(O)cc23)nc2ccccc21	71	67*
NNC(=O)CNc1c(-c2ccsc2)nc2ccccn12	106	9
CN(C)c1ccc(C(=O)OCC(=O)Nc2ccc(F)cc2F)cc1	102	4
CCS(=O)(=O)c1ncc(Cl)c(C(=O)Nc2c(C(=O)Nc3cccc(C)c3)oc3ccccc23)n1	116	nt
O=C1N=c2ccccc2=C1N=Nc1c(O)[nH]c2ccccc12	38	-23
Oc1ccccc1C(Nc1ccccn1)c1ccc2cccnc2c1O (configuration not stated)	4.8*	1
CN1CCN(c2ccc(CNS(=O)(=O)c3ccc(-c4ccno4)s3)cc2)CC1	104	0
Cc1c(C(=O)Oc2cccc3cccnc23)oc2ccccc12	97	3
Cc1ccc(N2C(=O)c3ccccc3C2=O)cc1	101	4
CCOc1ccc2ccccc2c1C=C1C(=O)N(C)C(=S)N(C)C1=O	89	12
COc1cccc(CN2CCN(Cc3ccc(F)cc3)C2c2ccc(SC)cc2)c1 (configuration not stated)	85	17
O=C(/C=C(\O)c1ccc(Cl)cc1)C(F)(F)F	-0.1*	-2
CC(C)(C)c1ccc(Cn2c(=N)n(CC(O)c3ccco3)c3ccccc32)cc1 (configuration not stated)	31	-4
O=C1C=CC(=O)N1c1cccc2ccccc12	91	10
CCOC(=O)c1csc(N2CCc3ccccc32)n1	76	19
O=C(O)CNCC(O)Cn1c2ccccc2c2ccccc21 (configuration not stated)	110	22
Nn1c(Cc2ccccc2F)nnc1SCc1cc(=O)oc2cc(O)c(O)cc12	139	55*
Cc1ccc(C2Nc3ccc4ccccc4c3C3=C2C(=O)CC(C)(C)C3)cc1 (configuration not stated)	115	14
SMILES	Sa growth inh	S aureus helic
O=C1CC(c2nc3ccccc3[nH]2)CN1c1cccc2ccccc12 (configuration not stated)	89	10
c1ccc(-c2c(-c3ccccc3)n(Cc3ccco3)c3ncnc(NCCCn4ccnc4)c23)cc1	0.1*	-19
CCN(CC)C(=O)Oc1ccccc1	114	9
Cn1c(SCC(=O)c2ccc(Cl)s2)nnc1C1COc2ccccc2O1 (configuration not stated)	95	-16
Cn1nnnc1SCC1=C(C(=O)O)N2C(=O)C(NC(=O)C(OC=O)c3ccccc3)C2SC1 (configuration not stated)	-0.7*	nt
COC(=O)c1sc(-c2cccs2)cc1NS(=O)(=O)c1ccc(C)cc1	104	nt
O=C(Nc1ccccc1)Nc1ccc2nnsc2c1	2.4*	nt
COc1c(I)cc(Cl)c2cccnc12	88	nt
COc1ccc2c(c1)N(C)/C(=c1/s/c(=C3/C(=O)N(c4ccccc4)N=C3C)n(C)c1=O)S2	105	1
Cc1cc(C)cc(C(=O)NCC(c2ccc(N(C)C)cc2)N2CCCC2)c1 (configuration not stated)	89	nt
Cc1oc2c(c1C(=O)NC1CCCC1)C(=O)c1ccccc1C2=O	3.9*	10
O=C(Nc1ccc([N+](=O)[O-])cc1Cl)c1cc(Cl)ccc1O	-0.6*	nt
Cc1oc2c(c1C(=O)N1CCc3ccccc3C1)C(=O)c1ccccc1C2=O	6.5*	6
Clc1cccc(NCc2cn3ccccc3n2)c1	nt	1
O=C(NCCN1CCOCC1)c1cc(NS(=O)(=O)c2cccs2)cc(NS(=O)(=O)c2cccs2)c1	95	-9
COC(=O)c1ccc(COC(=O)c2cc(-c3ccco3)nc3ccccc23)cc1	71	8
CC(C)CNC(=O)c1ccccc1S(=O)(=O)N1CCCCC1	49*	12
CCN1C(C(=O)c2ccccc2)=C(OC(=O)c2ccco2)c2ccccc2S1(=O)=O	6.2*	12
O=c1c(-c2ccon2)c(O)c2ccccc2n1-c1ccccc1	67	13
O=c1cc(-c2ccccc2)cc(-c2ccccc2)n1O	79	nt
C=CCN(CC=C)C(=O)CCN1C(=O)c2ccccc2C1=O	106	2
CCC(=O)Nc1ncc2c(n1)CC(c1ccc(N(C)C)cc1)CC2=O (configuration not stated)	105	-2
CCc1nnc2n1NC(c1ccccc1)C(C(=O)Nc1ccccc1)S2 (configuration not stated)	87	-29
Oc1c(CN2CCc3ccccc3C2)cc(Cl)c2cccnc12	nt	-12
NC(=O)c1ccccc1NC(=O)Nc1ccccc1	104	3
SMILES	Sa growth inh	S aureus helic
O=C(NC(c1ccccc1)c1ccccc1)N1CCCCC1	103	4
Cc1nc(-c2ccc3[nH]c(=O)oc3c2)cs1	-1.1*	18
COCc1nnc(NS(=O)(=O)c2ccc(OC)cc2)s1	95	8
Cc1ccc(Nc2cc(=O)[nH]c(=O)[nH]2)cc1C	8.5*	nt
CCC(=O)Nc1nnc(-c2ccco2)o1	90	3
COC(=O)c1sccc1OC(=O)c1ccc(C(C)(C)C)cc1	106	nt
COc1cc2ccccc2cc1C(=O)OCC(=O)N1CCc2ccccc2C1	103	-7
CCN1CCCC1CNC(=O)CS(=O)Cc1nc(-c2ccc(OC)c(OC)c2)oc1C (configuration not stated)	90	11
Cc1[nH]c2ccc(C(=O)NCC3CCCO3)cc2c1C (configuration not stated)	103	29*
CCCCC(=O)OC1=C(C(=O)c2ccccc2)N(CCC)S(=O)(=O)c2ccccc21	4.0*	nt
CC1CN(Cc2cc(Cl)c3cccnc3c2O)CC(C)O1 (configuration not stated)	0.6*	1
O=C(NCc1ccccc1)c1ccc(CN2CC(=O)N3CCCCC3C2=O)cc1 (configuration not stated)	102	17
O=C1C2C=CC=CC2=NC(=S)[N+]1=Nc1c(O)[nH]c2ccccc12 (configuration not stated)	1.4*	11
Cc1cn(C2CC(O)C(CO)O2)c(=O)[nH]c1=O (configuration not stated)	81	16
CN1CCc2c(OCc3ccc(Cl)cc3)cccc2C1=O	6.4*	15
c1ccc(-c2csc3ncnc(NCCCn4ccnc4)c23)cc1	81	nt
CCCCOc1cccc2c1CCN(C)C2=O	66	6
COc1ccc(-c2n[nH]c(C(F)(F)F)c2-c2cc3ccccc3o2)c(O)c1	3.9*	28
CN(C)/C=C/C(=O)c1ccccc1	84	10
O=C(CCc1ccccc1)Nc1nnc(-c2ccccc2)o1	nt	-15
CC(=O)/C=C(\O)c1ccc(Cl)cc1	84	12
CC(C)C(=O)NCc1cccnc1	76	-21
CC1=C(C(=O)N(CC(=O)NCc2ccco2)c2ccc(Cl)cc2)SCCO1	112	-12
O=c1cc(C(F)(F)F)[nH]c2c(OC(F)(F)F)cccc12	3.4*	nt
Cc1nn(-c2ccccc2)c(C)c1-c1nnc(-c2ccc(Cl)cc2)o1	94	nt

Source: PubChem (ICCB-Longwood Screening Facility, Harvard Medical School)
